Columns and labels:
Settings in all cases: concentration: 1 μM, replicates: in singlicate; n = 1
[1] = test system: TTK
[2] = test system: TXK
[3] = test system: TYK2(JH1domain-catalytic)
[4] = test system: TYK2(JH2domain-pseudokinase)
[5] = test system: TYRO3
[6] = test system: ULK1
[7] = test system: ULK2
[8] = test system: ULK3
[9] = test system: T1, VEGFR2
T1 construct: gene KDR

[10] = test system: T2, VPS34
T2 construct: gene PIK3C3

[11] = test system: VRK2
[12] = test system: WEE1
[13] = test system: WEE2
[14] = test system: WNK1
[15] = test system: WNK2
[16] = test system: WNK3
[17] = test system: WNK4
[18] = test system: T3, YANK1
T3 construct: gene STK32A

[19] = test system: T4, YANK2
T4 construct: gene STK32B

[20] = test system: T5, YANK3
T5 construct: gene STK32C
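Further: KINOMEscan kinase panel screen.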

Compound | %Inh [1] | %Inh [2] | %Inh [3] | %Inh [4] | %Inh [5] | %Inh [6] | %Inh [7] | %Inh [8] | %Inh [9] | %Inh [10] | %Inh [11] | %Inh [12] | %Inh [13] | %Inh [14] | %Inh [15] | %Inh [16] | %Inh [17] | %Inh [18] | %Inh [19] | %Inh [20]
O=C1NC(=O)C(N2CCc3ccccc32)=C1c1ccccc1Cl [SB-373598] | 65% | 28% | 0% | 0% | 0% | 61% | 6% | 39% | 2% | 16% | 0% | 6% | 9% | 0% | 2% | 22% | 75% | 13% | 16% | 20%
O=S(=O)(c1ccc(-c2ccnc3[nH]ccc23)cc1)N1CCCC1 [GSK846226] | 20% | 9% | 62% | 20% | 0% | 19% | 0% | 27% | 15% | 46% | 0% | 8% | 2% | 5% | 7% | 3% | 0% | 11% | 0% | 0%
CS(=O)(=O)c1ccc(-c2nc3n(c2-c2ccncc2)CCC3)cc1 [SKF-105942] | 0% | 0% | 0% | 0% | 0% | 19% | 0% | 11% | 0% | 0% | 12% | 0% | 10% | 0% | 0% | 0% | 29% | 0% | 0% | 100%
CC(C)(C)c1ccc(C(=O)Nc2cn3cc(Cl)ccc3n2)cc1 | 0% | 0% | 0% | 0% | 9% | 0% | 0% | 10% | 12% | 13% | 0% | 0% | 0% | 0% | 0% | 0% | 0% | 0% | 0% | 3%
COc1ccc(C2=C(Nc3cccc(C(=O)O)c3)C(=O)NC2=O)cc1 [SB-390765] | 10% | 21% | 0% | 0% | 22% | 16% | 8% | 28% | 21% | 33% | 0% | 0% | 16% | 49% | 15% | 23% | 24% | 0% | 0% | 0%
Cn1ccc2ncnc(Oc3cccc(C(=O)Nc4ccccc4)c3)c21 | 0% | 0% | 0% | 0% | 0% | 0% | 6% | 9% | 59% | 11% | 0% | 5% | 0% | 0% | 0% | 0% | 0% | 11% | 1% | 29%
Cc1cc(N2Cc3ccccc3C2)nc(Nc2ccc(S(=O)(=O)N3CCOCC3)cc2)n1.Cl [GSK1669917] | 0% | 0% | 7% | 0% | 0% | 0% | 0% | 0% | 0% | 0% | 0% | 3% | 0% | 0% | 7% | 2% | 10% | 7% | 0% | 0%
COc1cccc(-c2cc(-c3c[nH]nc3-c3ccccn3)ccn2)c1 [GW680338] | 23% | 0% | 12% | 9% | 0% | 0% | 0% | 7% | 0% | 0% | 24% | 19% | 4% | 0% | 17% | 26% | 25% | 2% | 0% | 0%
COC(=O)c1c(-c2ccccc2)c2cc(C(=O)O)ccc2c(=O)n1Cc1ccccc1 | 4% | 0% | 0% | 4% | 7% | 0% | 0% | 0% | 0% | 9% | 0% | 0% | 0% | 0% | 0% | 0% | 3% | 0% | 3% | 2%
Cc1ccc(NC(=O)Nc2cc(C(C)(C)C)nn2-c2ccccc2)cc1 [GSK1014915] | 4% | 0% | 25% | 4% | 7% | 17% | 0% | 13% | 6% | 0% | 0% | 0% | 7% | 9% | 0% | 13% | 25% | 13% | 5% | 7%
